# Source: PubChem BioAssay (Tox21)
# Activity calls are given as the source filed them. The call rests on the fitted dose curve; in most records, active means well fitted curve in the direction sought with a large enough effect in the repeat runs; inconclusive means weak or mixed curves; inactive means flat fitted curve, though single readings scatter.
# Assay: qHTS assay to test for compound auto fluorescence at 460 nm (blue) in HEK293 cell free culture (AID 720681)
# Conditions: cell-free medium, autofluorescence 405/460 nm (blue); series mostly up to 91.3 µM; fluorescence, % of fluorescent control: at the top concentration
# Source text: U.S. Tox21 Program National Center for Advancing Translational Sciences [NCATS] NIH Chemical Genomics Center [NCGC] U.S. Environmental Protection Agency [EPA] National Institutes of Environmental Health Sciences [NIEHS] National Toxicology Program [NTP] U.S. Food and Drug Administration [FDA] Tox21 Assay Overview: Compound auto fluorescence often interferes with screening of the compound library against various biological targets and signaling pathways. Some of these compounds may have fluorophoric properties. Such properties may interfere with the assay outputs resulting in false positives and/or negatives. To decrease such complications and ensure the compound activities are relevant in terms of biological response, the Tox21 10K compound library was screened for auto fluorescence. From the fluorophores used as reporter signals in our screening assays, the auto fluorescence equivalencies of compounds against three fluorophores have been evaluated: Triamterene, Fluorescein and Rose Bengal sodium for blue, green and red fluorescence, respectively. The fluorescence intensities were measured using Excitation/Emission wavelengths at 405/460nm, 485/535nm and 540/590nm for blue, green and red labels, respectively. This assay includes the blue fluorescence data.
# Tox21 Assay Protocol Summary: 5 uL of culture medium (DMEM containing 10% FBS) per well was dispensed into black wall/clear bottom 1536-well plates using a Multidrop Combi Dispenser (ThermoFisher Scientific, Waltham, MA). After 23 nL compound or DMSO vehicle was transferred into assay plate by a pintool work station (Kalypsys, San Diego, CA), fluorescence intensities in the assay plates were measured by an Envision (PerkinElmer, Shelton, CT) plate reader using three labels for measuring blue, green and red fluorescence at […] 460, 535 and 590nm respectively.
# On the % scale 0 is the no-effect control and ±100 the full control effect.
SMILES,"fluorescence, % of fluorescent control",Potency
O=[N+]([O-])c1ccccc1CCO,-0.102% [at 95.7 µM] (inactive),
O=C(O)c1ccncc1,0.0799% [at 95.7 µM] (inactive),
CC1=C(C)C(=O)C(C(CCCCCC(=O)O)c2ccccc2)=C(C)C1=O (stereo not given),0.0154% [at 46 µM] (inactive),
O=C1c2ccccc2C(=O)C1c1ccc2ccccc2n1,0.0655% [at 46 µM] (inactive),
CCCCCCCCCCCCSCCOCCO,0.092% [at 46 µM] (inactive),
O=[N+]([O-])c1ccc(Cl)cc1Cl,0.0509% (inactive),
C[C@H](CN1CCCC1)C(=O)c1ccc(C(F)(F)F)cc1,0.054% [at 46 µM] (inactive),
SCCOCCOCCS,0.0904% (inactive),
CC(C)=CCCC(C)C=O (stereo not given),-0.339% (inactive),
CCc1ccc2c(c1)C(=O)c1ccccc1C2=O,0.11% (inactive),
Clc1cccc(C(c2ccc3nc[nH]c3c2)n2ccnc2)c1 (stereo not given),0.128% [at 46 µM] (inactive),
COC(=O)/C=C/C(C)=C\C=C\C(C)=C\C=C\C=C(C)\C=C\C=C(C)\C=C\C(=O)O,1.48% (inactive),
CC(=O)Nc1ccn(C2COC(COC(=O)c3ccccc3)O2)c(=O)n1 (stereo not given),0.0183% [at 46 µM] (inactive),
c1ccc(CCNc2nc(-c3ccccc3)cs2)cc1,0.0513% [at 46 µM] (inactive),
CC1(C)[C@@H]2CC[C@]3(C2)[C@@H]1C(=O)CCC3(C)C,0.355% (inactive),
C=C[Si](OCC)(OCC)OCC,0.0285% (inactive),
C1CCN(CN2CCCCC2)CC1,-0.138% (inactive),
O=C(O)c1ccccc1[N+](=O)[O-],-0.0555% (inactive),
C[C@]12CCC(=O)C=C1[C@@H]1C[C@@H]1[C@H]1[C@@H]3[C@@H]4C[C@@H]4[C@@]4(CCC(=O)O4)[C@@]3(C)CC[C@@H]12,0.115% [at 46 µM] (inactive),
CCCCOC(=O)C(C)Oc1ccc(Oc2ccc(C(F)(F)F)cn2)cc1 (stereo not given),-0.0638% (inactive),

SMILES,"fluorescence, % of fluorescent control",Potency
CC(C)(C)NCC(O)COc1ccc(NC(=O)NC2CCCCC2)cc1 (stereo not given),0.386% [at 46 µM] (inactive),
CC1=C(C)C(=O)C(CCCCC#CCCCC#CCO)=C(C)C1=O,0.0065% [at 46 µM] (inactive),
CC(=O)OCC(=O)[C@@]1(O)CC[C@H]2[C@@H]3CCC4=CC(=O)C=C[C@]4(C)[C@@]3(F)[C@@H](O)C[C@@]21C,-0.0825% [at 18.6 µM] (inactive),
O=C(OCCOCCOCCOC(=O)c1ccccc1)c1ccccc1,-0.0648% (inactive),
CCC(C)CCCC(C)(C)O (stereo not given),-0.318% (inactive),
CCCCCCCCCCCCSC#N,0.0227% (inactive),
O=C(c1ccc(Cl)cc1)c1ccc(Cl)cc1,0.0695% (inactive),
Cc1c(Cl)cccc1Nc1ccccc1C(=O)O,-0.104% [at 46 µM] (inactive),
CCOC(OCC)OCC,-0.0274% (inactive),
O=C(OC1C[C@H]2CC[C@@H](C1)[N+]21CCCC1)C(O)(c1ccccc1)c1ccccc1 (stereo not given in full),-0.0245% [at 46 µM] (inactive),
COc1cccc([C@H](O)C2CCN(CCc3ccc(F)cc3)CC2)c1OC,-0.0449% (inactive),
CCOCCn1c(N2CCCN(C)CC2)nc2ccccc21,-0.0164% [at 46 µM] (inactive),
CC(C)C[C@H](NC(=O)[C@H](Cc1ccccc1)NC(=O)c1cnccn1)B(O)O,,inactive
CCc1ccc(C(=O)C(C)CN2CCCCC2)cc1 (stereo not given),0.0642% [at 46 µM] (inactive),
CCCc1ccc(OC)cc1,-0.0578% (inactive),
CCCOC(C)=O,-0.151% (inactive),
O=C1CCCN1CCO,0.0459% (inactive),
CC(O)CN (stereo not given),0.612% (inactive),
O=P(c1ccccc1)(c1ccccc1)c1ccccc1,-0.119% (inactive),
Cc1nc2sccn2c(=O)c1CCN1CCC(=C(c2ccc(F)cc2)c2ccc(F)cc2)CC1,0.117% [at 46 µM] (inactive),
